This is an account of results in PubChem BioAssay AID1508600 (Functional Genomics Laboratory (NCATS/FGL), 2020).

In all, about 53,000 sequences went through this assay and about 3,700 (7%) were called active.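 How the source made its calls: active means gene knockdowns whose robust z-score for IL-1 alpha signal is at least 2 or at most -2, so actives lie on both sides; inactive means the rest.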 The sample as a whole holds a higher share of actives than the screen did.

This assay can be described thus: Components of the Cytosolic LPS Sensing Pathway: Gene Identification via Genome-wide siRNA Screen.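 Further: robust z of the log signal after scaling to non-targeting control siRNA wells of the plate.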 The conditions noted are these: RAW264.7 macrophages, IL-1a HTRF, actives lie on both sides, screened at 100 nM (by protocol), cells primed 5 h with Pam3CSK4 first. An outline of the steps:
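RAW264.7 mouse macrophages reverse-transfected with single siRNAs (100 nM final) for 48h, primed with Pam3CSK4 for 5 hours, then transfected with LipidA for 24 hour. Supernatant IL-1a read by HTRF; values normalized to negative-control median, log-transformed robust z-scores.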
On to CCGGUAUUUAGGAACUGCCTT against Irak2, for which the z-score is -1.66 (inactive).

For the sequence CCCUUGAGUCAUUCUCUAATT against Gsto1, the z-score was 0.0391 (inactive).

GGAAGACAGGCAUAAAAAATT against Slc41a2: the z-score is -1.38 (inactive). As to GGCACACCUUUUGUUAGUGTT against Ywhag, the z-score was -1.94 (inactive).

In the case of GGAGGGAAUAUGCAAAUAGTT against Ftdc2, the z-score is 2.36 (active). As to CCACGUGUCUUAGAAUUAATT against Gas1, the z-score was 1.67 (inactive). In the case of GGUCCUAAAAUUUCCUCUUTT against Prdx3 it was 0.854 (inactive); in that of GGCAAUGAUGAGACCUAGUTT against Mybbp1a, 0.0956 (inactive); in that of CCUUGAACGAGAGUGCAUUTT against Pros1, -0.798 (inactive).

CCCGAGAUGAGGAACUUUUTT against Ndnf: the z-score was -0.359 (inactive).

For AAAGCGCAUUCACAAAAAUTT against Olfr1453, the z-score is 0.197 (inactive). As to GGCUAUUACCAUGGCCACUTT against Smim5, the z-score was -2.85 (active). Take GCGCAUCGAAAAAUGGAUUTT against Rgl3: the z-score was 0.236 (inactive). In the case of GGGAGAAACCUGUGCAAAUTT against Serpinb6c it was 0.459 (inactive); in that of GGCAAAUUUUUGGAGAUGUTT against Hspa4, 0.931 (inactive); in that of GGAGGUUGGGAUGAAUUAUTT against Rab6b, 4.26 (active). The figure for GGUGAUGACGAAGGAAUCCTT against Zfpm2 is -1.51 (inactive). On to GGAAUACAGAUUUUUCAGATT against Frmd6, for which the z-score is -1.15 (inactive). In the case of GGUAAAAAGUACAAGUGGGTT against Slc17a5, the z-score is -0.909 (inactive). For the sequence CGAAGUCUGAAACACAUGUTT against A730018C14Rik, the z-score was 4.13 (active).

Consider GGACAUUGUCAAUAUGCUCTT against Pygm, for which the z-score was 0.633 (inactive).

As to GGCUUAAGUAUUUUUCUGATT against Aktip, the z-score was -0.269 (inactive). For the sequence GCUCAAAGGACCUCUGAGCTT against Slc29a2, the z-score is -1.28 (inactive). As to GCCACAUGGUUAAUAAGAGTT against Postn, the z-score is -1.5 (inactive).

In the case of CCAGCAAAUGAGAGGUCUGTT against Olfr1024, the z-score is 0.676 (inactive). Take GGUUGAUAAAGGAGCCAUCTT against Mcts1: the z-score is 1.02 (inactive). Regarding GGUAUGAUGAAAAUACACATT against Mmp1a, the z-score was 2.56 (active). As to CCAGCAUUAUCCAUAUCAATT against Nat2, the z-score is 0.786 (inactive). As for GGUGUCCUCUUUGUUCAUGTT against Sgce, the z-score was 2.94 (active). With “CGACUACCAACAGUUCAUATT against P2rx6”, the z-score is 1.14 (inactive). Consider GGAAAACAAGGAACAUGCGTT against Scgb1b2, for which the z-score is 0.138 (inactive).

For the sequence GGUGCAAUCAGGUAUUUCATT against Olfr917, the z-score was -2.26 (active).

Take CCUCAUGUCUGGCAUCUUGTT against Egr4: the z-score is -1.7 (inactive).

As for GGUACUUUCGGACUCAGUUTT against Ipp, the z-score is -0.0605 (inactive).

Consider GGUGCUGCACAAAUACAUATT against Eef1aknmt, for which the z-score is 0.715 (inactive).

Turning to GGCAGCUUUCCUAUUGAAUTT against Tex19.1, the z-score was 0.233 (inactive). Take GCAGGUGGUACGCAGACUATT against Ulk1: the z-score is -0.0204 (inactive). In the case of CCUUCUCCAUGUCAGAUCUTT against Col5a2 it was 0.23 (inactive); in that of GCAUGUAUAACAGACCCAUTT against Tex47, 0.928 (inactive); in that of GGACAACAGCAAAACAUCUTT against Atoh1, -0.757 (inactive). Regarding GGGCUAUGCCUACUACACUTT against Fn3k, the z-score was 0.976 (inactive). On to GGUCUGGAGACAAUCAUCATT against Rnf222, for which the z-score is -2.47 (active). With GCUAUGUGUACAGCUGCUGTT against Vmn1r62, the z-score was 0.21 (inactive). Consider GGAGCUGCUAUGUACACAUTT against Bptf, for which the z-score was 0.364 (inactive).

Regarding GGAGGAGACUAAAGAAAAUTT against Myf6, the z-score was -1.53 (inactive). Take CCUUCCCUUAAAUGGAACCTT against Slc9a1: the z-score is 1.63 (inactive). In the case of GGAGAAGAACGAGAAACGUTT against Nyap2 it was 0.904 (inactive). In the case of GGAUUGAGAAAAUCUACAUTT against Tnfrsf8 it was 0.505 (inactive); in that of CGCUGUUUGUUCAAGAGGATT against Thbs1, 1.05 (inactive); in that of GGCUCUGUUUAUCCUGGAGTT against Pcdha7, -0.0385 (inactive). In the case of GGGAGGAAGUGGAAGUUCUTT against Tsc22d1, the z-score was 0.488 (inactive). Turning to GGCGAGAAGGAAAUGUACATT against Arpc3, the z-score was 2.62 (active). In the case of CCGUAUUGUCACUUGUGGGTT against Arpc1a, the z-score is 0.479 (inactive). GGAUGACCAAGAAUGGGAATT against Dap: the z-score was 0.341 (inactive). As for CCCACCUUCCAAAAGGAUCTT against 5031434C07Rik, the z-score was -0.882 (inactive).

GCCAUGAAGCUAAAUAAUCTT against Optn: the z-score is -1.31 (inactive).

In the case of CCACUUUCAGAAACAUUACTT against A2ml1, the z-score was -1.01 (inactive). For GGUAUUUAGGUUGAUAACATT against Kbtbd8, the z-score is -0.206 (inactive).

On to CGGCACACUAAGAAACGGATT against Odf3l1, for which the z-score is 0.152 (inactive).

As for GGCCUUCCAUACUACAACUTT against Zfp595, the z-score is 2.2 (active). Consider GGCCCUGACAGAGGAAAAATT against Impa2, for which the z-score was -1.16 (inactive). Turning to CCAUUCUACGAGAAUUGUATT against Dync1i2, the z-score is -0.326 (inactive).

On to GGAAUUAACGUGUUUCUGUTT against Tor1aip2, for which the z-score is 1.14 (inactive). The figure for GGCAUCUCCCACAUUAGAGTT against Sell is 0.949 (inactive); for GGAAGUCGAGUUGAAAUCGTT against Rida it is 0.755 (inactive); for CGAGGAUGACUUGAUGACCTT against Ajm1 it is -2.18 (active). Turning to GCAGAGGGACAGUCUACAUTT against Rorc, the z-score was -0.534 (inactive).

Consider GGGCAUGAGAAAUCCACAGTT against Rhox9, for which the z-score is -1.23 (inactive). On to CCUAGAGUCUCAGGACUGUTT against Actrt3, for which the z-score was 0.682 (inactive).
